Screening data (PubChem)
GALK inhibitor – qHTS Assay for Inhibitors of Human Galactokinase (GALK). Potency, µM (series often up to 57.5 µM), inactives show at the highest dose activity change, negative = inhibition, usual class: inhibitors. hit rate 0.007% among 270,000. Purified GALK, Kinase-Glo residual ATP luminescence. AID 1868, 2009; further: on the % scale 0 is the no-effect control and ±100 the full control effect
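Luminescence from leftover ATP (Ultra-Glo luciferase/luciferin) served as read-out after a 1 h room-temperature reaction of 5 nM GALK with 35 uM ATP and 100 uM galactose.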
AT treatment – qHTS Assay for Identifying a Potential Treatment of Ataxia-Telangiectasia; F2112 A-T fibroblasts, KAP-1 phosphorylation AlphaLISA; neocarzinostatin DNA damage 30 min before lysis; Potency, µM (titrated, usually from 57.5 µM), without a hit: top-dose activation, actives largely listed as activators; hit rate 0.19% among 320,000; AID 485349, 2010; further: % of control where 0% means no effect; nearly all actives have a fitted effect of over 45% in size
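hTERT-immortalized A-T patient fibroblasts (F2112), 500 cells/well in OPTI-MEM, 1% FBS, got compounds for 60 min, then NCS for 30 min at 37C. Lysates were then assayed for phospho-KAP-1 by AlphaLISA (anti-pKAP1 donor, anti-KAP1 acceptor beads), 6 hr at 25C.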
Mito fusion act – qHTS Assay for Small Molecule Inhibitors of Mitochondrial Division or Activators of Mitochondrial Fusion. S. cerevisiae fusion-defective mutant growth rescue, CellTiterGlo 48 h. Potency, µM (titrated, usually from 46.1 µM), inactives show at the highest dose growth rescue (activation), most hits filed as activators. hit rate 0.23% among 320,000. AID 485298, 2010; further: % of control where 0% means no effect; nearly all actives have a fitted effect of over 45% in size
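Read-out: ATP-based luminescence (CellTiterGlo, 10 min ambient) reporting growth of fusion-defective ts yeast after 48 hours at 37C on glycerol/ethanol YPEG medium in the presence of compound.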
Integrin act MD – qHTS for Activators of Integrin-Mediated Alleviation for Muscular Dystrophy | alpha7betagal myoblasts, beta-gal FDG fluorescence, 48 h | Potency, µM (doses to about 38.3 µM), for inactives: at the highest dose activation, actives largely listed as activators | hit rate 0.064% among 350,000;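 further: 100% = response of the positive control SU9516; nearly all actives have a fitted effect of over 60% in size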
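alpha7betagal+/- myoblasts (passage 13, 250/well) treated 48 h at 37C with compounds at 1:260 dilution of DMSO stock. Lysed, then beta-galactosidase activity read as FDG fluorescence (ex 480/em 540) after 30 min, with pre-read for autofluorescence.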
ASM inhibitor – Inhibitors of Secretory Acid Sphingomyelinase (S-ASM): qHTS; placental ASM, HMU-PC fluorogenic substrate, 60 min; Potency, µM (doses to about 57.5 µM), for the others: at the top dose activity change, negative = inhibition, usual class: inhibitors; hit rate 0.006% among 340,000
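Human placenta-derived ASM preincubated with compound 10 min at room temperature, then reacted with 9 uM (final) fluorogenic HMU-PC substrate for 60 min at 37 C. Stop solution raises pH to 10; fluorescence read at Ex 386/Em 447 nm.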
PTAP TSG101 blk – qHTS Assay for Iinhibitors of HIV-1 Budding by Blocking the Interaction of PTAP/TSG101; Tumor susceptibility gene 101 protein (Homo sapiens), Q99816; 340,000 tested, under 10 active; Fluorescence polarization, FITC-PTAP peptide / Tsg101 binding; Potency, µM (titrated, usually from 115 µM), inactives show top-dose activity change, negative = inhibition, most hits filed as inhibitors; active means well fitted inhibition curve with a large enough effect in the main read-out, with a control signal flat, not every such curve was filed as active; inconclusive means small, poorly fitted or top-dose-only effect, or effect the other way, or a change in a side signal; inactive means no such curve, though single readings can be large or run the other way; further: % of control where 0% means no effect
Target sequence (Q99816 whole entry, looked up): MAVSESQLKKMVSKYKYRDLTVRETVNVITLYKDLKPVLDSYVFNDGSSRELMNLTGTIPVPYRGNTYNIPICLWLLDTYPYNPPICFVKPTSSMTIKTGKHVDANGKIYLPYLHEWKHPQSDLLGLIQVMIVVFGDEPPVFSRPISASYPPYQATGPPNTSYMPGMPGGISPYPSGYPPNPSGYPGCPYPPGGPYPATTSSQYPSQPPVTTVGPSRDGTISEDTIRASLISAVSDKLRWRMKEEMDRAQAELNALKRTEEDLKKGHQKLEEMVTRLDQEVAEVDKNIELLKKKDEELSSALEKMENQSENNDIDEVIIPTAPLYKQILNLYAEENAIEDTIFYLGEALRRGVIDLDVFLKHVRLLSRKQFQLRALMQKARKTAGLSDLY
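FP read-out: FITC-PTAP peptide, 50 nM final, binding Tsg101 binding domain, 10 uM final; 20 min, r.t.; 10 mM HEPES pH 7.5, 0.15 M NaCl, 0.01% Tween 20, 3 mM EDTA, 0.1 mM TCEP.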
* = called active by the depositor; i = inactive; ? = inconclusive; · = not tested or not shown; [ ] = remark or other dose. An excerpt weighted towards active compounds, which were near 0.46% of everything screened. Unless noted, the call rests on the fitted dose curve; in most records, active means well fitted curve in the direction sought with a large enough effect; inconclusive means small, poorly fitted or top-dose-only effect, or another doubt; inactive means no such curve, though single readings can be large; an effect the other way counts as inactive or inconclusive. Potency means the concentration at half of the fitted maximal effect.

SMILES | GALK inhibitor | AT treatment | Mito fusion act | Integrin act MD | ASM inhibitor | PTAP TSG101 blk
Cc1ccc2nc(SC(Cc3cc(Cl)ccc3Cl)C(=O)O)[nH]c2c1 (stereo not drawn) | · | · | 0% | · | · | ·
O=C(Nc1ccc(Cl)c(Cl)c1)c1csc(-c2ccccc2)n1 | 1% | 6% | -1% | 12% | -3% | 0%
O=C(O)c1cccc(-n2cc(-c3cccc(C(F)(F)F)c3)cn2)c1 | 0% | 4% | 16µM* | 9% | 11% | -2%
COCCNC(=O)CSc1c2c(nc3ccc(Cl)cc13)CCCC2 | 1% | 3% | 18µM* | 0% | 4% | -2%
CCCn1nc(NC(=O)c2cccs2)c2cc3cccc(C)c3nc21 | -5% | ? | 3% | 6% | 74% | -1%
CN(C)c1nc(N)ncc1-c1ccc(Oc2ccccc2)cc1 | · | 14% | -21% | 20% | -1% | -2%
COc1ccc(C(=O)Nc2cc3c(cc2N2CCCCC2)n(C)c(=O)n3C)cc1OC | -2% | -4% | 13µM* | 29% | -1% | -7%
C=CCc1c(C)nc(-c2ccccc2)nc1N/N=C/c1ccncc1 | 7% | 0% | 4% | 19% | -3% | -10%
O=C(O)c1cccc(S(=O)(=O)Nc2cc(Cl)ccc2Cl)c1 | -2% | 27% | 4% | -7% | 1% | -7%
COc1ccc(Oc2c(O)c3ccccc3n(C)c2=O)cc1 | · | 1% | ? | 8% | 2% | -2%
O=C1CCCC2=C1C1(CCCCC1)N=C(Nc1nc3ccccc3o1)N2 | 22µM* | -5% | 0% | 7% | -15% | -7%
CS(=O)(=O)N(Cc1ccc(C(=O)NC2CCCC2)cc1)c1ccccc1 | 0% | 3% | -1% | 10µM* | 6% | -2%
CC(C)[C@H](NC(=O)c1cc2cc(Cl)ccc2n1C)C(=O)N1CCC(C(=O)O)CC1 | · | -1% | -8% | 25% | 1% | -4%
CCc1nnc(NC(=O)CSc2nnc(CNc3ccc(C)cc3)n2C)s1 | 7% | 7% | 0% | 0% | 4% | 4%
COC(=O)C1=C(C)NC(C)=C(C(=O)OC(C)(C)CN(C)CCC(c2ccccc2)c2ccccc2)C1c1cccc([N+](=O)[O-])c1 (stereo not drawn) | · | · | 0.65µM* | · | · | ·
COc1cc(/C=C2\SC(N3CCCCC3)=NC2=O)cc(OC)c1OC | · | 40% | 5µM* | -10% | 54% | -6%
CCCC(=O)Nc1ccccc1NC(=O)c1ccc(OCC)cc1 | -3% | -3% | -6% | 11µM* | 2% | -7%
CC(=O)c1ccc(N2CCN(c3ncccn3)CC2)cc1 | 11% | 6% | 25µM* | 3% | 0% | -4%
CC12CCC(C(=O)N3CCCc4ccccc43)(CC1=O)C2(C)C (stereo not drawn) | -2% | -4% | 7% | -2% | 4% | -4%
CCCCN(C)C(=O)C1CCCN(S(=O)(=O)c2ccc3c(c2)CC(C)N3C(=O)C2CC2)C1 (stereo not drawn) | -3% | 0% | 1.1µM* | -63% | 2% | 1%
Cc1c(-c2ccccc2)n(-c2ccc(Cl)cc2)c2nc3c(c(=O)n(C)c(=O)n3C)n12 | · | · | 3% | · | · | ·
CCC(C)Sc1ccc(-c2nc3ccc(C)cn3c2NC2CCCCC2)cc1 (stereo not drawn) | · | 36% | -6% | -4% | i | 0%
CCOC(=O)c1c(-c2ccc(F)cc2)csc1NC(=O)CCN1CCOCC1 | 1% | -5% | 11µM* | -27% | -1% | -2%
CCOC(=O)C1=C(COC(=O)CCOc2ccc(C)cc2)NC(=O)NC1C (stereo not drawn) | · | -6% | -9% | -53% | 3% | 0%
CC(C)c1ccc2oc(=O)cc(CN3CCCCC3)c2c1 | · | 35µM* | -1% | 43% | -1% | 2%
SMILES | GALK inhibitor | AT treatment | Mito fusion act | Integrin act MD | ASM inhibitor | PTAP TSG101 blk
CCNC(=O)C(=O)N/N=C/c1cc([N+](=O)[O-])ccc1O | 0% | -3% | 22µM* | -38% | -6% | -2%
COc1ccc(C(=O)/C=C/c2ccsc2)cc1CSCC(=O)O | 1% | 0% | -3% | -50% | 8% | 0%
Cc1ccc(-c2nnn(C(C)C(=O)N3c4ccccc4CCc4ccccc43)n2)cc1 (stereo not drawn) | 1% | 10% | 14µM* | ? | -15% | 0%
Clc1nc(Cl)nc(-c2cn(-c3ccccc3)c3ccccc23)n1 | -1% | 1% | 1% | -23% | 21% | 0%
Cc1cccc(N2CCN(C(=O)COc3cccc4c3OC(C)(C)C4)CC2)c1C | 0% | 11% | 16µM* | ? | -2% | -4%
CCCCNC(=O)Nc1ncn[nH]1 | -3% | 0% | 0% | 1% | 2% | -3%
Cc1ccccc1NC(=O)c1cccc(S(=O)(=O)Nc2cccc(C(=O)O)c2)c1 | 6% | -1% | 3% | 5% | 2% | 1%
O=C1/C(=C\c2ccc(O)c(O)c2)SC(=S)N1Cc1ccccc1 | · | -5% | 13µM* | -76% | ? | 9%
C#CCOCCOCCOCCNc1nc(N2CCN(C(=O)[C@H](CCC(=O)O)n3cc(C(N)Cc4ccc(O)cc4)nn3)CC2)nc(N2CCN(C(=O)[C@H](CCCCN)n3cc(C(N)[C@H](C)CC)nn3)CC2)n1 (stereo partly drawn) | -2% | 40µM* | -66% | · | · | ·
CN(CC(=O)Nc1ccc(OC(F)(F)F)cc1)C(=O)Cc1cccs1 | · | -4% | · | -36% | -2% | -2%
N#Cc1ncc(-c2ccc3c(c2)OCCOCCOCCOCCOCCO3)nc1C#N | 0% | -19% | 20µM* | -1% | 6% | -2%
Fc1ccc2nc(Nc3nc4cc5c(cc4s3)OCCO5)sc2c1 | 0% | 6% | 13µM* | 16% | 144% | -1%
CCN(CC)CCOC(=O)c1ccc([N+](=O)[O-])cc1 | -3% | 35µM* | -1% | 8% | -2% | -1%
CC(C)(C)NC(=O)C(c1cccs1)N(CC1CCCO1)C(=O)Cn1nnc(-c2cccs2)n1 (stereo not drawn) | 1% | 2% | 7.1µM* | 10% | 3% | -2%
COc1ccc(NC(=O)CSc2c3c(nc4cc(Cl)ccc24)CCCC3)cc1OC | 1% | ? | 6% | -40% | -7% | -1%
O=C(Cc1ccccc1)Nc1ccc(Br)c(Cl)c1 | 1% | 0% | 14µM* | ? | 7% | 1%
CCc1nn(CC(=O)NCc2cccnc2)c(=O)c2cc3occc3n12 | -4% | 9% | -2% | 6% | -1% | -1%
Cc1cc(C)nc(N/C(=N\S(=O)(=O)Cc2ccccc2)Nc2ccccc2Br)n1 | · | 9% | 22µM* | -22% | -8% | 0%
O=C(Nc1ccccc1F)c1ccc([N+](=O)[O-])s1 | 1% | -6% | -14% | 13µM* | -7% | 1%
CC1CC(C)CN(C(=O)Cn2cc(C=O)c3ccccc32)C1 (stereo not drawn) | -4% | 2% | -18% | 0% | 1% | -5%
